About 83,000 compounds went through this panel and 20% of them were active in at least one assay; those are over-represented in the sample as a whole.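 Treatment: one concentration, 48 hours, 96-well format. Scoring: percent growth, with anything below 10 considered active.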 Active and inactive are the calls of the source.

The test system of this test is NCI-H460 lung. Description: NCI-60 one-dose screen, 48 h (100 = growth as untreated, 0 = no growth, -100 = all killed). The settings on record: 10 µM unless noted.
As to `C[C@]12O[C@H](C[C@]1(O)CO)n1c3ccccc3c3c4c(c5c6ccccc6n2c5c31)CNC4=O`, the growth was -61.3% (active).

For the compound `CSc1nc2ncnc(SC)c2[nH]1`, the growth is 109% (inactive).

With `CCc1nc2cc(/C=C/C(=O)NO)ccc2c(=O)n1CCc1ccc(OC)cc1`, the growth was 13% (inactive).

As to `COC(=O)[C@H](Cc1ccc(O)cc1)NC(=O)[C@@H](OC)[C@@H]1Cc2cc3cc(OC4CC(OC5CC(O)C(O)C(C)O5)C(O)C(C)O4)c(C)c(O)c3c(O)c2C(=O)[C@H]1OC1CC(OC2CC(OC3CC(C)(O)C(O)C(C)O3)C(O)C(C)O2)C(O)C(C)O1` (some centres undefined), the growth is 6.99% (active).

With `Nc1ccc(S(=O)(=O)O)c2cc(S(=O)(=O)O)cc(O)c12`, the growth was 108% (inactive).

On to `COc1cc(-c2nc(C(=O)NCC(=O)O)nn2-c2ccc(Cl)cc2)cc(OC)c1OC`, for which the growth is 110% (inactive).

`Cc1ccc(NC(=O)c2ccc(CN3CC[C@H](N(C)C)C3)c(C(F)(F)F)c2)cc1Nc1nccc(-c2cncnc2)n1`: the growth is 4.17% (active).

With `Cc1cc(Oc2ccccc2)ccc1Nc1ncnc2ccc(-c3cnc(Cl)c(NS(C)(=O)=O)c3)cc12`, the growth was 18% (inactive).

On to `COc1ccc(-n2c(=O)c3ccccc3n(Cc3ccc(C(=O)NO)cc3)c2=O)cc1`, for which the growth is 36.4% (inactive).

Consider `N#CC1(C#N)C(c2cccs2)NC(c2cccs2)C1(C#N)C#N` (centres undefined), for which the growth is 110% (inactive).

Take `CC(C)[C@@H]1CC[C@]2(CO2)[C@@H]2C(=O)OCC(C(=O)O)=C[C@H]21`: the growth is 7.86% (active).

Take `O=C(NO)c1ccc(Cn2c(=O)n(CCc3ccccc3)c(=O)c3ccccc32)cc1`: the growth was 25.2% (inactive).

Consider `CNC(=O)c1cc(Oc2ccc(NC(=O)Nc3ccc(Cl)c(C(F)(F)F)c3)c(F)c2)ccn1`, for which the growth is -35.4% (active).

As for `COc1cc2c3c(c1)nc(C)n3CCC2`, the growth was 104% (inactive).

Consider `Cc1sc2c(c1C)c(=O)nc1c(-c3nc4ccccc4s3)n[nH]n12`, for which the growth was 96.7% (inactive).

On to `CC(=O)CC1CCCC1c1ccc2ccccc2c1` (centres undefined), for which the growth is 101% (inactive).

With `CCn1cc(-c2ccnc3[nH]c(-c4cccc(CN(C)C)c4)cc23)c(-c2ccc(NC(=O)N(C)C)cc2)n1`, the growth is 9.19% (active).

Consider `N[C@@H]1CCCN(c2c(/C=C3\SC(=O)NC3=O)cccc2-c2ccccc2)C1`, for which the growth is 75.9% (inactive).

Regarding `Brc1ccc([I+]c2ccc(Br)cc2)cc1`, the growth is 18.6% (inactive).

Turning to `O=C(NC[C@H](O)CO)c1ccncc1Nc1ccc(I)cc1F`, the growth was 53.2% (inactive).

For `N#Cc1c(NC(=O)c2ccco2)[n+]([O-])c2cc(F)c(F)cc2[n+]1[O-]`, the growth was 106% (inactive).

Take `COc1cc2ncnc(Oc3cccc(NC(=O)Nc4cc(C(C)(C)C(F)(F)F)on4)c3)c2cc1OC`: the growth is 34.3% (inactive).

In the case of `O=C(c1ccc(/C=C/c2n[nH]c3ccccc23)cc1)N1CCNCC1`, the growth is 10.7% (inactive).

In the case of `N#CC(C#N)=NO`, the growth is 108% (inactive).

`CN1CCC(COc2cnc(-c3cccc(Cn4nc(-c5cccc(C#N)c5)ccc4=O)c3)nc2)CC1`: the growth was 52.4% (inactive).

As to `CC(C)OP(=O)(CCC(=O)c1c[nH]c2ccccc12)OC(C)C`, the growth was 114% (inactive).

Regarding `COc1cc(NCCN(CC(C)C)CC(C)C)c2ncc(C)cc2c1`, the growth was 60.4% (inactive).

With `O=c1sn(-c2cccc3ccccc23)c(=O)n1Cc1ccccc1`, the growth was 101% (inactive).

For `Cc1cc2c(F)c(Oc3ncnn4cc(OC[C@@H](C)OC(=O)[C@H](C)N)c(C)c34)ccc2[nH]1`, the growth is 38.7% (inactive).

For the compound `CCCCN1C(=O)c2cccc3c(-c4ccc5c(c4)ncn5C4CCCCC4)ccc(c23)C1=O`, the growth is 110% (inactive).

In the case of `C=CC(=O)Nc1cc2c(Nc3ccc(F)c(Cl)c3)ncnc2cc1OCCCN1CCOCC1`, the growth was 31.2% (inactive).

Turning to `CCN(CC)CCCC(C)Nc1cc(-c2ccc(C(F)(F)F)cc2)c(C#N)c2nc3ccccc3n12` (centres undefined), the growth was -18.8% (active).

As for `C=CC(=O)Nc1cc(Nc2nccc(-c3cn(C)c4ccccc34)n2)c(OC)cc1N(C)CCN(C)C`, the growth is -54.8% (active).

Take `O=C(Nc1cnn2ccc(N3CCC[C@@H]3c3cc(F)ccc3F)nc12)N1CC[C@H](O)C1`: the growth is 84.1% (inactive).

As for `S=C(NCc1ccc2c(c1)OCO2)N1CCN(c2ncnc3c2oc2ccccc23)CC1`, the growth is 31.8% (inactive).

Take `O=C(NOC[C@H](O)CO)c1ccc(F)c(F)c1Nc1ccc(I)cc1F`: the growth was 54% (inactive).

For the compound `CC(=O)Oc1ccccc1C(=O)N=C1[Se]CCN1C(=O)c1ccccc1OC(C)=O`, the growth is -7.43% (active).

Consider `COC(=O)CCCNc1c(-c2c(O)c(O)cc3c(O)c(-c4c(C)cc5c(-c6nc7ccccn7c6NCCCC(=O)OC)c(O)c(O)cc5c4O)c(C)cc23)nc2ccccn12`, for which the growth was 6.59% (active).

With `O=C(CNc1nc(-c2ccc(Cl)cc2)cs1)Nc1ccc(-c2nc3ccccc3s2)cc1`, the growth is 91.3% (inactive).

Source of the values: PubChem BioAssay (NCI).
